# Screens from PubChem BioAssay.
# sPLA2-III inh: human group III sPLA2 inhibitors, primary screen, biochemical, QFRET, BODIPY PC-A2 liposome substrate; Group 3 secretory phospholipase A2 (Homo sapiens), Q9NZ20; QFRET BODIPY PC-A2 liposome hydrolysis, fluorescence; inhibition, % at 12.2 µM; 370,000 compounds, 0.56% hits;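 active = inhibition above mean plus 3 SD of compounds lying within the high and low control bounds, cut at about 19% in these data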;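 note: 0% = median of test compound wells and 100% = no enzyme DMSO wells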
# Target sequence (Q9NZ20 whole entry, looked up): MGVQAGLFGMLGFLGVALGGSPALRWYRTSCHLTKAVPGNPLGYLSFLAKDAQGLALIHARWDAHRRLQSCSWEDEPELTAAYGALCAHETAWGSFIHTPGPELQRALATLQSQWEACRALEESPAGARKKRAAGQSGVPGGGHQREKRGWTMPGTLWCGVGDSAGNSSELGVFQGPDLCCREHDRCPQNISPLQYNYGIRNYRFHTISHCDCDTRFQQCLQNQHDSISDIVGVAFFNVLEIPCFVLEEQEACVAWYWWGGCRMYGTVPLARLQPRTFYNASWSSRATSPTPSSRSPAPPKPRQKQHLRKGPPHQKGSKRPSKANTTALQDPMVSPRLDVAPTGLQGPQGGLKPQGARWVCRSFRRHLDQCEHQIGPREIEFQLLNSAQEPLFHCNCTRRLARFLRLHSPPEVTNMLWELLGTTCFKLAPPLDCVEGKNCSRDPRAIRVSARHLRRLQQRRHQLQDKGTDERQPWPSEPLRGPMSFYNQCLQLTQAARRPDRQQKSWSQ
# HIF act: HIF pathway transcriptional activators, primary screen, cell-based, U2OS HRE-luciferase, luminescence; activation, % at 7.5 µM (by protocol); 300,000 compounds, 0.32% hits; U2OS HRE-luciferase reporter; normalized: DMSO 0%, desferrioxamine 100%; AID 1910, 2009;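 active = mean activation of at least 10% of the iron chelator positive control signal, with at least half of replicates also reaching 10%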
# AHR act: AHR activators, primary screen, cell-based, luminescence, luciferase reporter, human; AHR-responsive luciferase reporter cells; activation, % at 5 µM; 320,000 compounds, 2.5% hits; AID 2796, 2010; in the data active = activation above about 47%;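 note: 0% = vehicle wells and 100% = reference agonist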
# PLCg1 inh: PLC-gamma1 enzyme inhibitors, primary screen, biochemical, fluorescence, purified enzyme. 1-phosphatidylinositol 4,5-bisphosphate phosphodiesterase gamma-1 (Homo sapiens), P19174. AID 720700, 2013. inhibition, % at 12.2 µM. 370,000 compounds, 0.84% hits. fluorogenic substrate; in the data active = inhibition above about 9.5%
# PLCb3 inh: human PLC-beta3 inhibitors, primary screen, biochemical, fluorescence; 1-phosphatidylinositol 4,5-bisphosphate phosphodiesterase beta-3 (Homo sapiens), Q01970; AID 720704, 2013; inhibition, % at 12.2 µM; 370,000 compounds, 0.18% hits; Purified PLC-beta3, fluorogenic substrate; in the data active = inhibition above about 11%;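 note: 0% = median of compound wells on plate and 100% = full blocker control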
# CR mimetic SO: reduction of superoxide in aged yeast, primary screen, HTS. S. cerevisiae aged cells, superoxide DHE fluorescence; active compounds read low. superoxide response (% of plate mean), % at 10 µM. 330,000 compounds, 0.18% hits. AID 2690, 2010;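 active = superoxide response under a set limit, about three screen SD below normal, cut at about 65% in these data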;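 note: yeast aged for seven days with compound at 30 °C before DHE staining; 100% = average MFI of all compound-treated wells on the plate with controls excluded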
# AHR act cf: AHR activators, confirmation, cell-based, luminescence, luciferase reporter, human | AID 2845, 2010 | 2,300 compounds, 87% hits | activation, % at 9 µM | shares compounds with AHR act | human cells, AHR-responsive luciferase reporter; in the data active = activation above about 49%;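 note: HepG2 hepatoma cells carrying a DRE-driven firefly luciferase reporter; 0% = vehicle wells and 100% = reference agonist wells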
# PXR counter: human PXR activators, counter-screen for AHR activator project, cell-based, luciferase luminescence; activation, % at 11.6 µM; cell-based PXR reporter; shares compounds with AHR act; AID 434939, 2010; 2,300 compounds, 88% hits; in the data active = activation above about 11%;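 note: human hepatoma DPX-2 cells expressing full-length human PXR; 0% = DMSO and 100% = reference agonist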
# * = called active by the depositor; / = not tested or not shown. Shown are actives, neighbours in structure and some others; about 3.9% of the full set was active somewhere.
SMILES,sPLA2-III inh,HIF act,AHR act,PLCg1 inh,PLCb3 inh,CR mimetic SO,AHR act cf,PXR counter
Cc1ccc2cc(CN(CC3CCCO3)C(=O)NC3CCCCC3)c(=O)[nH]c2c1C (stereo not given),-6.6,0.1,2.9,0.8,3.0,81.3,/,/
c1ccc(-c2nc(NCc3ccco3)c3oc4ccccc4c3n2)cc1,-7.1,0.0,87.6*,-3.2,-4.5,75.5,105.0*,34.6*
Cc1cccc(NC(=S)NN(Cc2ccccc2)c2ccccc2)c1C,2.0,-0.5,115.6*,4.1,3.4,105.5,108.3*,213.5*
CCc1ccc(NC(=O)CCCN2C(=O)C3CC=CCC3C2=O)cc1 (stereo not given),-8.0,0.6,-1.0,2.6,-0.9,108.7,/,/
CCOC(=O)Cc1cc(-c2ccc(OC)cc2)nc2ccc3ccccc3c12,-6.8,0.8,128.6*,-4.3,-2.2,112.9,107.6*,16.3*
Cn1nc(C(F)(F)F)c2cc(C(=O)Nc3ccc(F)cc3F)sc21,1.4,-0.4,-1.7,2.0,2.9,96.8,/,/
O=C(COC(=O)Cn1cnc2ccccc21)Nc1cc2c(cc1Cl)C(=O)c1ccccc1C2=O,4.5,4.6,83.6*,-2.4,-1.9,151.8,145.5*,27.0*
Nc1nn(-c2ccccc2)c(N)c1N=Nc1cccc(F)c1,11.7,2.8,1.4,3.4,-4.9,88.4,/,/
COc1ccc(NC(=O)CN(c2c(C)cccc2C)S(C)(=O)=O)cc1,-7.8,2.6,4.2,8.2,3.4,105.8,/,/
O=C(CSc1cc(Cl)ccc1Cl)NC1CCCc2ccccc21 (stereo not given),-1.7,0.1,5.3,0.6,3.3,104.2,/,/
Cc1nc(/N=C\N(C)C)sc1C(=O)Nc1ccccc1,2.0,1.3,108.5*,1.3,2.3,105.1,129.5*,10.7*
CCCCn1c(N)c(N(CC)C(=O)c2ccc(C#N)cc2)c(=O)[nH]c1=O,8.3,0.3,-1.3,0.2,-5.1,101.6,/,/
S=c1[nH]c2ccccc2n1CCOc1ccccc1,15.2,-20.6,96.2*,-2.6,-7.3,105.3,101.6*,77.4*
Cc1ccc(NC(=O)c2[nH]cnc2C(=O)NN)cc1,18.2,2.0,79.3*,-8.4,-12.9,113.4,82.2*,16.1*
Cc1ccc2c(c1)c1c3n2CCN(C(=O)CCl)C3CCC1 (stereo not given),-3.9,-0.4,113.3*,-105.8,-137.4,96.6,98.5*,16.5*
O=C(OCC(=O)c1c[nH]c2ccccc12)c1ccc(Br)o1,/,1.6,13.6,/,/,118.3,/,/
O=C(CN1CCCC1)Nc1nnc(-c2cccs2)s1,11.0,0.6,125.9*,-6.1,-12.7,101.0,124.6*,16.0*
CCc1ccc([C@@H]2C[C@H]3[C@@H](CN2S(=O)(=O)c2ccc(C)cc2)C(=O)C[C@@H](c2cccc(Cl)c2)N3S(=O)(=O)c2ccc(C)cc2)cc1,-8.1,/,/,0.7,-0.6,/,/,/
COc1ccc(C(=O)NNC(=S)NC(=O)/C=C/c2cccs2)cc1,0.3,0.3,2.3,0.1,-0.1,111.9,/,/
COc1ccccc1NC(=O)Nc1cccnc1,10.0,/,122.2*,1.3,-7.5,87.6,93.2*,/
Cc1ccc2nc3c(cc2c1)c(NC(=O)c1cccnc1)nn3C,-3.9,0.0,106.7*,-105.5,-131.2,102.2,118.0*,24.9*
COc1ccccc1-c1nnc(NC(=O)C(C)C)s1,-7.6,1.2,84.3*,-0.5,1.1,117.2,123.5*,16.2*
CCCCN(CC)CCNC(=O)c1cc2c(-c3ccccc3F)nn(C)c2s1,-3.6,-0.5,8.9,-44.4,-60.0,95.9,/,/
O=C(Nc1cccc(Cl)c1)Nc1ccnc(-c2cccnc2)n1,11.1,-0.3,148.3*,2.7,6.0,120.9,129.2*,11.9*
O=[N+]([O-])c1c(Nc2ccccc2)ccc2nonc12,7.1,-0.3,-1.3,9.2,7.3,107.8,/,/
